Data published in PubChem BioAssay AID588596 (NMMLSC, 2011).
Potency and affinity values are given separately. The source made the active and inactive calls. Where a call stands in place of a potency, no number is given. The rule behind the calls is not given here.

Experiment: V-ATPase regulators, yeast pH concentration series – S. cerevisiae, pHLuorin, cherry pick 1, dose response (AID 588596)
Details: S. cerevisiae pHLuorin vacuolar pH fluorescence; series mostly up to 33.1 µM
With `Cc1cccc(N=Cc2[nH]c3ccc(Br)c(Cl)c3c2O)c1` the outcome was “inactive”. In the case of `O=C(CCSC1=NCCCN1)c1ccc(F)cc1`, the outcome is reported as “inactive”. For `O=C(N1CCCC1)C12CCC3CC(CC(C3)C1)C2`, the outcome was “inactive”. In the case of `CCOC(=O)Cn1c(=O)c(-c2cc(Br)ccc2N)nc2ccccc21`, the outcome is reported as “inactive”.
